Experimental data from PubChem BioAssay (NCATS).
Records with an inconclusive call do not appear. Entries that show only a call come without a potency. The source made the active and inactive calls. Unless noted, calls follow the shape of the dose curve; as a rule, active = well fitted curve in the direction sought with a large enough effect; inconclusive = small, poorly fitted or top-dose-only effect, or another doubt; inactive = no such curve, though single readings can be large; an effect the other way counts as inactive or inconclusive.

Assays:
[1] = Primary qHTS for small molecule stabilizers of the endoplasmic reticulum resident proteome: Secreted ER Calcium Modulated Protein (SERCaMP) assay (AID 1508630)
Outline: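 GLuc-SERCaMP-expressing SH-SY5Y cells, pretreated 16 h with compound, are challenged with thapsigargin to empty ER calcium stores; after 4 h, coelenterazine is added directly to the medium and luminescence is imaged.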

[2] = molecular target: Calcium and integrin-binding protein 1 (Homo sapiens) (UniProt Q99828); assay: Primary qHTS for Identification of Calcium Integrin Binding Protein 1 (CIB1) Competitor (AID 1508620);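 also: GST tagged CIB1 binding a fluorescein labelled alphaIIb integrin peptide tracer; top concentration of the series differs between compounds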
Outline: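 CIB1-GST (1 uM final) and compound incubated 15 min at room temperature before adding FITC-alphaIIb peptide tracer (100 nM final). Competition for binding read by fluorescence polarization (ex 480, em 540) after another 15 min at room temperature.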

[3] = molecular target: Cytochrome P450 3A4 (Homo sapiens) (UniProt P08684); assay: qHTS Assay for Inhibitors and Substrates of Cytochrome P450 3A4 (AID 884); also: nearly all actives have a fitted effect of over 50% in size
Outline: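 20 nM human CYP3A4 with 25 uM Luciferin-PPXE (at KM) in 200 mM KPO4, preincubated 10 min with compound; NADPH regeneration started a 60 min RT reaction. Luciferin detected by luminescence, normalized to 57 uM ketoconazole as full inhibition.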

[4] = Confirmation and Secondary Assay for Modulators of Hemoglobin Beta Chain Splicing at IVS2 654 locus (AID 910);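 also: HeLa cells stably carrying EGFP split by mutant beta-globin IVS2-654 intron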
Outline: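 Readout: per-well total peak green fluorescence (488 nm ex, 500–520 nm em) from objects 5–250 µm, reflecting correct splicing of an EGFP-654 reporter. Compounds were applied for 2 days at 37 °C to overnight-plated HeLa EGFP-654 cells; controls were DMSO and 500 nM IVS2-654 PNA.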

[5] = Confirmation and Secondary Assay for Modulators of Hemoglobin Beta Chain Splicing at IVS2 705 locus (AID 930);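 also: HeLa cells stably expressing the EGFP-705 splicing reporter; GFP fluorescence per well restored by corrected splicing of the IVS2-705 intron in EGFP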
Outline: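 Read-out: total peak GFP fluorescence per well (488 nm excitation, 500-520 nm emission) by laser-scanning cytometry. Cells: HeLa EGFP-705 splicing reporter, 2 days compound exposure in Optimem/2% FCS.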

[6] = qHTS Assay for Lipid Storage Modulators (AID 1519; calls by dose curve); settings: Drosophila S3 cells, BODIPY lipid droplet/cell ratio, laser cytometry, cells loaded with oleic acid; for activity change, negative = inhibition: at 57.5 µM (top of the series)
Outline: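 Cells seeded at 5,000 per well were treated with compounds over a concentration series and loaded with oleic acid (400 uM, as added). Lipid droplet fluorescence (488 nm excitation, 500-530 nm channel) was read by laser-scanning cytometry and normalized to 20 uM Triacsin C.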

[7] = Counterscreen qHTS for small molecule stabilizers of the endoplasmic reticulum resident proteome: GLuc-NoTag assay (AID 1508627);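 also: SH-SY5Y cells given compound then 100 nM thapsigargin to empty ER calcium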
Outline: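 Luminescence of Gaussia luciferase secreted into the medium (coelenterazine, 0.07x final, unlysed cells) was the read-out. Human SH-SY5Y neuroblastoma cells constitutively secreting untagged GLuc received compound for 19 h, then 100 nM thapsigargin for 4 h.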

[8] = Cell Viability qHTS for small molecule stabilizers of the endoplasmic reticulum resident proteome (AID 1508629); settings: cell viability counter-screen, 100 nM thapsigargin for final 4 h;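 also: human SH-SY5Y neuroblastoma cells carrying the GLuc-SERCaMP reporter; compound exposure about 46 h in total before the viability read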
[9] = Confirmatory qHTS for small molecule stabilizers of the endoplasmic reticulum resident proteome: Secreted ER Calcium Modulated Protein (SERCaMP) assay (AID 1508628); also: nearly all actives have a fitted effect of over 40% in size
Outline: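 SH-SY5Y cells stably expressing GLuc-SERCaMP, treated 16 h with compound (primary 1.53, 7.67, 38.3 uM; confirmation 11 concentrations, up to 76.6 uM), then 100 nM thapsigargin for 4 h. Secreted Gaussia luciferase in medium read by coelenterazine luminescence.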

[10] = system: HIV-1 nucleocapsid protein NCp7 (binding to TG oligonucleotide); assay: HIV Nucleocapsid (AID 346; call rule not given here;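 also: potency is read from the fitted curve at half-maximal effect; potency is for inhibitors that block NC binding and lower polarization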); settings: HIV-1 NC / fluorescein-TGTGTGTG probe, fluorescence polarization
Outline: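 HIV-1 NC (100 nM) binding to fluorescein-labelled ssDNA TG4xF (10 nM) in Hepes pH 7.5, 250mM NaCl, 1uM ZnCl2, TCEP and 2-mercaptoethanol; compounds pin-transferred, 1 hr room temperature, fluorescence polarization read on CCD imager.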

[11] = AP1 Signaling Pathway (AID 357; active = well fitted curve in either direction with a large enough effect, not every such curve was filed as active;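 also: ME-180 reporter cells stimulated with EGF at its EC50 level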)
Outline: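 Cells are seeded overnight, exposed to compound titrations and an EC50 level of EGF for 5 hours at 37 °C, then loaded with CCF4 dye for 2.5 hours. Beta-lactamase activity under the AP-1 element is read as a blue/green ratio.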

[12] = molecular target: Cytochrome P450 1A2 (Homo sapiens) (UniProt P05177); assay: p450-cyp1a2 (AID 410; calls by dose curve; also: potency is read from the fitted curve at half-maximal effect)
Outline: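 Luminescent readout of luciferin formed from Luciferin-ME by human CYP1A2; data normalized against complete inhibition by 57 uM furafylline. Enzyme 20nM, substrate 100uM at Km, 100mM KPO4 buffer, 60 min reaction at room temperature.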

[13] = NFAT Signaling Pathway (AID 444; active = well fitted curve in either direction with a large enough effect, not every such curve was filed as active;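 also: carbachol stimulus at about its EC50 of 1 µM final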); settings: Jurkat NFAT-bla M1, carbachol, beta-lactamase ratio, 5 h; at 7.69 µM (top of the series)
Outline: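 Read-out: CCF4 FRET ratio (460 nm/530 nm) after 1 h RT dye loading, used for %activity and AC50 from titration series. Cells: Jurkat NFAT-β-lactamase/M1 line, treated with compound plus 1 uM carbachol for 5 h, 37 °C.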

[14] = Stat Signaling Pathway (AID 446; active = well fitted curve in either direction with a large enough effect, not every such curve was filed as active;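 also: ME-180 cervical cancer cells given 40 pM IL-6 alongside compound; SIE-controlled beta-lactamase reporter measured as 460/530 nm FRET emission ratio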)
Outline: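 ME-180 cells carrying a SIE-driven beta-lactamase reporter are stimulated with 40 pM IL-6 for 5 h at 37C in the presence of compound. The 460/530 nm FRET substrate ratio is read after 2.5 h at RT. Data are normalised to 300 pM IL-6 and to 125 nM JAK inhibitor controls.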

[15] = molecular target: Glucocorticoid receptor (Homo sapiens) (UniProt P04150); assay: GR-EFC Redistribution (AID 451; calls by dose curve; also: potency is read from the fitted curve at half-maximal effect); settings: CHO-K1 GR-EFC translocation, beta-gal luminescence, 2 h
Outline: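 Translocation of GR-ED fusion to nuclear EA restores b-gal, read by luminescence after 1 h room-temperature detection. Engineered CHO-K1 biosensor cells, 1,000/well, exposed 2 h at 37 C to titrations up to 46 uM final.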

[16] = molecular target: Mitogen-activated protein kinase 10 (Mus musculus) (UniProt Q61831); assay: JNK3 AlphaScreen Assay (AID 530; active = well fitted curve in either direction with a large enough effect, not every such curve was filed as active;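 also: kinase came from lysate of stimulated human HepG2 cells; signal reports phosphorylation of biotinylated GST-cJun 1-79 at Ser73 with 10 µM ATP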)
Outline: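 Compound titrations were preincubated 15 minutes at room temperature with substrate, antibody and pre-activated JNK3-containing HepG2 lysate. Reactions were started with 10 uM ATP and stopped with EDTA-containing bead buffer for AlphaScreen detection.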

[17] = molecular target: Cytochrome P450 3A4 (Homo sapiens) (UniProt P08684); assay: qHTS Assay for Activators of Cytochrome P450 3A4 (AID 885); also: nearly all actives have a fitted effect of over 65% in size
Outline: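 Human CYP3A4 (20 nM) with Luciferin-PPXE at 25 uM (its KM) in 200 mM KPO4; 10 min compound preincubation, then NADPH regeneration and 60 min reaction at RT. Luciferin read by luminescence; normalized to 57 uM ketoconazole full inhibition.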

[18] = measured here: cell count channel max response
[19] = measured here: lipid channel max response

Sequence of Cytochrome P450 3A4 (Homo sapiens) (P08684 whole entry, looked up): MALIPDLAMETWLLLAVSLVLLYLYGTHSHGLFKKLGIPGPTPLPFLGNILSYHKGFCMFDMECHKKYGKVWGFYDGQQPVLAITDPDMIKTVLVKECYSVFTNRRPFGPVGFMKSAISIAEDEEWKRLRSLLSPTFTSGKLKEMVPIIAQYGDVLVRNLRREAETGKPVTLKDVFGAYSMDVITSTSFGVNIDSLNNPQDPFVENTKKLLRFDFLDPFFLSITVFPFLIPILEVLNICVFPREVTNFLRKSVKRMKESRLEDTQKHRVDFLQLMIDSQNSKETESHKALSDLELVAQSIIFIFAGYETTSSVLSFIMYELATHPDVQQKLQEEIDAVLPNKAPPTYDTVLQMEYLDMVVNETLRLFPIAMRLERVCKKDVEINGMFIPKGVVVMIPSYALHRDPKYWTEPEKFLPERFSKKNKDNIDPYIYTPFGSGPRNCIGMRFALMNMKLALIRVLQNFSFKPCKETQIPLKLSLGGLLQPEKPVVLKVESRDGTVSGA
Sequence of Cytochrome P450 1A2 (Homo sapiens) (P05177 whole entry, looked up): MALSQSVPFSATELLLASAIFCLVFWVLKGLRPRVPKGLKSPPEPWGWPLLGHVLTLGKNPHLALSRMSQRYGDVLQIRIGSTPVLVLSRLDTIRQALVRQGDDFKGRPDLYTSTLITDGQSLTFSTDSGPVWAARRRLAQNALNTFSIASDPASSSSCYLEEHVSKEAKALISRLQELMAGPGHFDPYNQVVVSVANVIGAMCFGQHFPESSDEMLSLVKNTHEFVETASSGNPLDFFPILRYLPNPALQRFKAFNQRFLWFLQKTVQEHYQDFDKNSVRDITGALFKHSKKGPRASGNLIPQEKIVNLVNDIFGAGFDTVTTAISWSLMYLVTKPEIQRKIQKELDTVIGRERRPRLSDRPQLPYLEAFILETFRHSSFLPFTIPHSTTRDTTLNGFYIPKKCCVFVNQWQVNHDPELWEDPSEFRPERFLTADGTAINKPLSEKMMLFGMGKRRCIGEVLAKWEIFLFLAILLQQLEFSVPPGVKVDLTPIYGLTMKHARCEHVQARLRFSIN
Sequence of Calcium and integrin-binding protein 1 (Homo sapiens) (Q99828 whole entry, looked up): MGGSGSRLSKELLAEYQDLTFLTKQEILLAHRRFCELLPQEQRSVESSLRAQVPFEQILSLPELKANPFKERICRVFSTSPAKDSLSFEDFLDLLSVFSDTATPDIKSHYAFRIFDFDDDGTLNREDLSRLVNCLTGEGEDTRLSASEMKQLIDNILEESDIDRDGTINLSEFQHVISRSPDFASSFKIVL
Sequence of Glucocorticoid receptor (Homo sapiens) (P04150 whole entry, looked up, the tested form may be a part): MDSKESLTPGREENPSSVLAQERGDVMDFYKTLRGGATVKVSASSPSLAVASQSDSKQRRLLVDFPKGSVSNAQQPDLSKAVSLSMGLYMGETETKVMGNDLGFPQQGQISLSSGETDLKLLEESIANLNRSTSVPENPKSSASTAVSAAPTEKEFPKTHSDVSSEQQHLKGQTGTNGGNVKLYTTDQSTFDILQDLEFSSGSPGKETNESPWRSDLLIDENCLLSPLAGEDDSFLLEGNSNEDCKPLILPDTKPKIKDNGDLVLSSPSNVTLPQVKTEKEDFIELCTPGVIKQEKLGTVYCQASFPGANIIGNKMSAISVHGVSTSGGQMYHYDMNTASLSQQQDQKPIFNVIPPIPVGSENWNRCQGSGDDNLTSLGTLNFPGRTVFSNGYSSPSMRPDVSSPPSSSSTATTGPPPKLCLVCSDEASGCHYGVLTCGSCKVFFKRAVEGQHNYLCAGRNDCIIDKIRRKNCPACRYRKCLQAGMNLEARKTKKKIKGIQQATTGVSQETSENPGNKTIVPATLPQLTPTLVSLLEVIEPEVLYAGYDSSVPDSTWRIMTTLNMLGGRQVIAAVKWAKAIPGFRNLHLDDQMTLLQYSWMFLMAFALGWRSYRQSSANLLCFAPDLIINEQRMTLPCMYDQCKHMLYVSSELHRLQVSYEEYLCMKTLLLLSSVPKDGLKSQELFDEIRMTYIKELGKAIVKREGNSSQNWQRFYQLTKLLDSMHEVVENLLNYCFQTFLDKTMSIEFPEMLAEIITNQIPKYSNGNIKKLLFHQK

## CCOC(=O)c1ncc2[nH]c3ccc(OCc4ccccc4)cc3c2c1COC
[1]
  outcome: inactive

## CN1CC[C@@]2(C)c3cc(O)ccc3N(C)C2O1 (some centres not stated)
[2]
  outcome: inactive

## O=C(CN1CCCCC1c1cccnc1)c1ccccc1 (configuration not stated)
[1]
  outcome: inactive

## CC(=O)OC[C@]12C[C@H](OC(=O)CC(C)C)C(C)=C[C@H]1O[C@H]1[C@H](O)[C@@H](OC(C)=O)[C@@]2(C)[C@]12CO2
[1]
  outcome: inactive

## CCCOC(=O)c1cc2c(cn1)[nH]c1ccccc12
[1]
  outcome: inactive

## CC(=O)C1=C(O)C2C3c4c[nH]c5cccc(c45)CC3C(C)(C)N2C1=O (configuration not stated)
[3]
  Potency: inactive
[4]
  Potency: inactive
[5]
  Potency: inactive
[6]
  activity change, negative = inhibition: 8.13% (inactive)
[6]; [18]
  max response: 15.9%
[6]; [19]
  max response: 22.7%
[7]
  outcome: inactive
[8]
  max response: -5.15% (inactive)

## O=C(O)[C@@H]1CSC(c2cccnc2)N1 (some centres not stated)
[7]
  outcome: inactive
[9]
  Potency: inactive
[8]
  max response: 25.6% (inactive)

## CCCC[N+]12C3CC(C(CC)[C@H]1O)[C@@H]1C(O)C4(C[C@@H]12)c1ccccc1N(C)C34 (some centres not stated)
[1]
  outcome: inactive

## O=C(O)[C@@H]1Cc2[nH]cnc2C(c2cccnc2)N1 (some centres not stated)
[1]
  outcome: inactive

## CC[C@]12CCCN3CCC4(c5ccccc5NC4C(C(=O)O)C1)C32 (some centres not stated)
[1]
  outcome: inactive

## c1ccc(N2CCCC3(CCNCC3)C2)nc1
[10]
  Potency: > 20 µM (inactive)
[11]
  outcome: inactive
[12]
  Potency: 25.1 µM (active)
[13]
  activity change, negative = inhibition: -27% (inactive)
[14]
  outcome: inactive
[15]
  Potency: > 46 µM (inactive)
[16]
  outcome: inactive
[17]
  Potency: inactive
[6]
  activity change, negative = inhibition: 3.94% (inactive)
[6]; [18]
  max response: 2.21%
[6]; [19]
  max response: 8.95%
[7]
  outcome: inactive
[8]
  max response: -3.57% (inactive)
